Eleven compounds from ChEMBL document CHEMBL3988442, “University of Dundee, Small-Polar-MMV Screening Library” (2021) can be followed below.

What all share (design): scale not given: direction of the effect not stated beside the values
In assay [1] the target is Protein translocase subunit SecA (Escherichia coli (strain K12)) (UniProt P10408). As to the kind of experiment: Assay to Identify E. coli SecA ATPase Inhibitors. The note with it: 30 µM. It counts as functional.
Assay [2] has as its target T1, Ubiquitin-activating enzyme e1, putative (Leishmania donovani (strain BPK282A1)) (UniProt E9BSI1).
T1 sequence (whole entry): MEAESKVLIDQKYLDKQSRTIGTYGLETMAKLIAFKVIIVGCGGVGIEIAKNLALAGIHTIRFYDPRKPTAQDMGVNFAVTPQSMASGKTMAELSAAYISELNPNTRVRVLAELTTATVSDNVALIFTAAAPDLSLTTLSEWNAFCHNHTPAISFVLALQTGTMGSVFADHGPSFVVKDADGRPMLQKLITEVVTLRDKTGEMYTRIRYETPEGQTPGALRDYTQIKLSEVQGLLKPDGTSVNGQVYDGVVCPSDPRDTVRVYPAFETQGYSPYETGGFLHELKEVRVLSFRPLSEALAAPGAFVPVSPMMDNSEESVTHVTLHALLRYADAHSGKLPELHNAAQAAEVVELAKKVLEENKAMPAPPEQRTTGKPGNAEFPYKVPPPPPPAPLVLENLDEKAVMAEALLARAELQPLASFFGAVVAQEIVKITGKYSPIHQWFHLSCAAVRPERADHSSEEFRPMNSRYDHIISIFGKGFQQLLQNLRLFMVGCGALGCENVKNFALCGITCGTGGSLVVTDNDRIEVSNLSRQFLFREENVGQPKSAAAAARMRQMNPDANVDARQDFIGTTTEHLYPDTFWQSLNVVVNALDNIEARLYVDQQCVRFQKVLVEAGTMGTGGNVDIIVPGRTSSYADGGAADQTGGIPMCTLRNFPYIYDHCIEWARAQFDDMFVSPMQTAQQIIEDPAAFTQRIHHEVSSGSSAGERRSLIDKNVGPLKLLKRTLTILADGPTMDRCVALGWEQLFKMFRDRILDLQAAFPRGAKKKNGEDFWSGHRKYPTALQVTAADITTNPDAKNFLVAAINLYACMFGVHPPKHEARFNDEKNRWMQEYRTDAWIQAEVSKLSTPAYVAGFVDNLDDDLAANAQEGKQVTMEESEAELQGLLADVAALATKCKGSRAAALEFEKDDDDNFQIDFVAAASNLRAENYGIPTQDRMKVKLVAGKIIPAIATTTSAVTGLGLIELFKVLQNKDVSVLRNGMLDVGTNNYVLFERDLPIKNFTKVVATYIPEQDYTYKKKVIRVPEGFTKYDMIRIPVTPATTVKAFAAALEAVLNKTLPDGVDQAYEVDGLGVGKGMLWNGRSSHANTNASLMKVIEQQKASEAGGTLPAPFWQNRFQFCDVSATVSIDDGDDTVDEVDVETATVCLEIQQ
Briefly: Leishmania donovani Ubiquitin Activating Enzyme (LdE1). It counts as functional. The conditions noted are these: 30 µM.

Assay [3] has as its target Sialic acid-binding Ig-like lectin 9 (Homo sapiens) (UniProt Q9Y336). As to the kind of experiment: Hs-Siglec9 ALPHAscreen SOP 20170721. The conditions noted are these: 10 µM. (In general: In Alpha technology, singlet oxygen from a donor bead excites a nearby acceptor bead.)
A further assay concerns Trypanosoma cruzi. As to the kind of experiment: Trypanosoma cruzi phosphomannomutase and mannose-1-phosphate guanylyltransferase assay. It counts as functional. The conditions noted are these: 10 µM.
Assay [4] addresses T2, Arginase-2, mitochondrial (Homo sapiens) (UniProt P78540).
T2 sequence (whole entry): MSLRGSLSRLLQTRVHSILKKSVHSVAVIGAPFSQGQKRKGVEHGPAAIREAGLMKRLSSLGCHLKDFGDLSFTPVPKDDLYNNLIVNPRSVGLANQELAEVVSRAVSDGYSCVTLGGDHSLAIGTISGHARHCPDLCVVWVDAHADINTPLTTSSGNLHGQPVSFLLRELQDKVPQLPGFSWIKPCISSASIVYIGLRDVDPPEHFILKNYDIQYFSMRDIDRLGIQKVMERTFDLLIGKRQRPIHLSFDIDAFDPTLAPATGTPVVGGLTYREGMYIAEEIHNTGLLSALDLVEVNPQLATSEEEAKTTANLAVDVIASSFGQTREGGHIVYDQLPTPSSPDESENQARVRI
Briefly: in vitro enzyme assay to detect the production of urea directly proportional to the activity of Arginase II. Also: in the data most compounds retested in dose-response had high values. It counts as functional. The conditions noted are these: 33.3 µM.

Assay [5] addresses T3, Proteasome subunit beta (Trypanosoma cruzi) (UniProt O96673).
T3 sequence (whole entry): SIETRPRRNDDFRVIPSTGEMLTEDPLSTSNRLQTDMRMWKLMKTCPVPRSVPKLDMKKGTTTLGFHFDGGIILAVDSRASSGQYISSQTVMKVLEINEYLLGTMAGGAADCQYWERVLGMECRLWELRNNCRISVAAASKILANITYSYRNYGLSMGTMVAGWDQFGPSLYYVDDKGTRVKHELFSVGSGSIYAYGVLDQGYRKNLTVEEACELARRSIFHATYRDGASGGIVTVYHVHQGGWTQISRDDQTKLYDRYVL
Briefly: Trypanosoma cruzi proteasome chymotrypsin-like activity (TcProtChymo) assay. Also: in the data most compounds retested in dose-response had high values. It counts as functional. The note with it: 9.37 µM.

The species named for another assay is Homo sapiens. Briefly: To identify inhibition of the IFN signalling (Jak-Stat) pathway via expression of an eGFP reporter gene under the control of an IFN-stimulated response element (ISRE) containing MxA promoter. It counts as functional. The conditions noted are these: 30 µM. (In general: Reporter assays use an easily measured gene product as a stand-in for the process of interest.)

Assay [6] deals with T4, Tyrosyl-tRNA synthetase, putative (Trypanosoma cruzi (strain CL Brener)) (UniProt Q4DSP6).
T4 sequence (whole entry): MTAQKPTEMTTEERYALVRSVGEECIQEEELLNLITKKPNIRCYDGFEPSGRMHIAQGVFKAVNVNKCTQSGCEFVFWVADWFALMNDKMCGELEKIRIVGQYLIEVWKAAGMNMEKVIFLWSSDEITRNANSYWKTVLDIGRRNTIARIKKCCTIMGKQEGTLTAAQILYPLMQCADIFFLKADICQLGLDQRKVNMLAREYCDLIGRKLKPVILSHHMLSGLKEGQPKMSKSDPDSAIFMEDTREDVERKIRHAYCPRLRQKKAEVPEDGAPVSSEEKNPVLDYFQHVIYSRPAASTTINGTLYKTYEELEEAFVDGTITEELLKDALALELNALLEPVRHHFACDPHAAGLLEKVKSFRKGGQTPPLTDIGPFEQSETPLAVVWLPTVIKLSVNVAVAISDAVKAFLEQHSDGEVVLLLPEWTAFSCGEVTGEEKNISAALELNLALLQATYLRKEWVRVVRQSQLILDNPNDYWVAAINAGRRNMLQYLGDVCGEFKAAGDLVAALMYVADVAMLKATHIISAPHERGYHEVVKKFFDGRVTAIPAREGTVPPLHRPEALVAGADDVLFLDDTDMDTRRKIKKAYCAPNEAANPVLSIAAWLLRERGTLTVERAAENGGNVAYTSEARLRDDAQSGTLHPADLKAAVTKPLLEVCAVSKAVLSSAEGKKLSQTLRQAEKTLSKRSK
Briefly: Trypanosoma cruzi tyrosyl tRNA synthetase (TcYRS) _High Tyrosine SOP. Also: in the data most compounds retested in dose-response had high values. It counts as functional. The note with it: 30 µM.

The target in assay [7] is T4, Tyrosyl-tRNA synthetase, putative (Trypanosoma cruzi (strain CL Brener)). As to the kind of experiment: Trypanosoma cruzi tyrosyl tRNA synthetase (TcYRS) SOP. The note with it: 30 µM. It counts as functional.
Assay [8] has as its target Chromo domain-containing protein 1 (Saccharomyces cerevisiae (strain ATCC 204508 / S288c) (Baker's yeast)) (UniProt P32657). Briefly: ScCHD-1 Enzyme Inhibition Assay. Also: in the data most compounds retested in dose-response had high values. The conditions noted are these: 30 µM. It counts as functional.

The structures appear in SMILES notation. For some assays here: Results with a measured potency or affinity are listed apart.

Chromo domain-containing protein 1 (Saccharomyces cerevisiae (strain ATCC 204508 / S288c) (Baker's yeast)), sequence (P32657 whole entry, the tested form may be a part): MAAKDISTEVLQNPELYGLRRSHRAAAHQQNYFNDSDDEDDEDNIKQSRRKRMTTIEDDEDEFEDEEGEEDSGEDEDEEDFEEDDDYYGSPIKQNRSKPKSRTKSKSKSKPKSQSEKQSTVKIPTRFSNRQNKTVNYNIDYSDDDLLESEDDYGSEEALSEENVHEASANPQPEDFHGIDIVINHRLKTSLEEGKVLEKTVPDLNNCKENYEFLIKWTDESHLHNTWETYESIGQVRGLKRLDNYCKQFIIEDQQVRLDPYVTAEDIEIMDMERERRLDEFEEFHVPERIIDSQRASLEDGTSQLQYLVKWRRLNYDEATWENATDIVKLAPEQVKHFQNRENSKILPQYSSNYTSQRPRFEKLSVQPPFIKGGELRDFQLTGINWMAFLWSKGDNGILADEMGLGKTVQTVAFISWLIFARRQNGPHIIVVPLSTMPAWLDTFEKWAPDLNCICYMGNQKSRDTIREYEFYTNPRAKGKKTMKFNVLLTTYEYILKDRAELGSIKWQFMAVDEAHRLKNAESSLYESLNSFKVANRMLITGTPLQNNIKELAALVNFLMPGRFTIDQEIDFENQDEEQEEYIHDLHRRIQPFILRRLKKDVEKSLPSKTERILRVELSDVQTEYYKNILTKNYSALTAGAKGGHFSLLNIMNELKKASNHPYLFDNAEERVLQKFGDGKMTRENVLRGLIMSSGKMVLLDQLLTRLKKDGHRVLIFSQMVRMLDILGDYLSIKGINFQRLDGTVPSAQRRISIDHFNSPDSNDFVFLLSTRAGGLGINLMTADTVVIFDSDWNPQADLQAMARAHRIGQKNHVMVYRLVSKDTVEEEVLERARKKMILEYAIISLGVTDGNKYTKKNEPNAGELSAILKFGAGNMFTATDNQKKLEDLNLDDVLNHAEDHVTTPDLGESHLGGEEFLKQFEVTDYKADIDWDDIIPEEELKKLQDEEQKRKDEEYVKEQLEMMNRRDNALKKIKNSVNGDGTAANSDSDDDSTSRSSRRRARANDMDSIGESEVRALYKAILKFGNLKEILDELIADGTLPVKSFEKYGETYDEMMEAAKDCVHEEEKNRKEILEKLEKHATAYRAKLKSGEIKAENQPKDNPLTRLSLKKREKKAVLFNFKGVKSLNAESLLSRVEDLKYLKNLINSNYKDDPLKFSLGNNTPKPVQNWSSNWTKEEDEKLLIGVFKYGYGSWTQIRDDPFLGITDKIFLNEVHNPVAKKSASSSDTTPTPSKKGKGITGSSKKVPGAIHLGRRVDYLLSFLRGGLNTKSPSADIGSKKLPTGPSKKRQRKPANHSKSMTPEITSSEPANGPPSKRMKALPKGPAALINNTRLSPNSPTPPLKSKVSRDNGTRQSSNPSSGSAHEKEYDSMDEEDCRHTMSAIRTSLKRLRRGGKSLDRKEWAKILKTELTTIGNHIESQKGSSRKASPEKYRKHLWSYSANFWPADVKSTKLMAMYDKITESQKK
Protein translocase subunit SecA (Escherichia coli (strain K12)), sequence (P10408 whole entry): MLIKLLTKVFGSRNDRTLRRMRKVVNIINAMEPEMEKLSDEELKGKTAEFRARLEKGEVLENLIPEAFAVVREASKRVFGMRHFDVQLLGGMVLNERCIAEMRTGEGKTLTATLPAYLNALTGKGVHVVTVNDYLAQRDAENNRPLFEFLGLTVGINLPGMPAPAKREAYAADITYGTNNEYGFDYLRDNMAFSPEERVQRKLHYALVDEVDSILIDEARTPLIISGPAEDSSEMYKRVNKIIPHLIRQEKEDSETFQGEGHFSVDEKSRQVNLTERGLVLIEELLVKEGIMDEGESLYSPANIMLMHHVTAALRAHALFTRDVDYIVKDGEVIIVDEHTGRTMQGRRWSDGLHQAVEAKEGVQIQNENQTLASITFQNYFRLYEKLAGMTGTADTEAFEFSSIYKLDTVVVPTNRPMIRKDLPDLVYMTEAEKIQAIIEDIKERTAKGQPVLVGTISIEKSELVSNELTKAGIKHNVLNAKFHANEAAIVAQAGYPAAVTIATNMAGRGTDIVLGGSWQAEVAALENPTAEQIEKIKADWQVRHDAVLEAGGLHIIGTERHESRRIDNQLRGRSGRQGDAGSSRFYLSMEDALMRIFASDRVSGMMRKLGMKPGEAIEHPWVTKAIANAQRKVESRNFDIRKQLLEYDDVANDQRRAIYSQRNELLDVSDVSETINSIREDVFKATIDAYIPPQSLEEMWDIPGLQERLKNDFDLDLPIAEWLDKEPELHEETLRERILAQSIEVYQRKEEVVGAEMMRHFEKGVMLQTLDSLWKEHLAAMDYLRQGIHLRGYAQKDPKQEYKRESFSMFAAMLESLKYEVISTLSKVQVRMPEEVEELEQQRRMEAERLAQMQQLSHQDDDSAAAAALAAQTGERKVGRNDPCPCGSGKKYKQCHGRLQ
Sialic acid-binding Ig-like lectin 9 (Homo sapiens), sequence (Q9Y336 whole entry): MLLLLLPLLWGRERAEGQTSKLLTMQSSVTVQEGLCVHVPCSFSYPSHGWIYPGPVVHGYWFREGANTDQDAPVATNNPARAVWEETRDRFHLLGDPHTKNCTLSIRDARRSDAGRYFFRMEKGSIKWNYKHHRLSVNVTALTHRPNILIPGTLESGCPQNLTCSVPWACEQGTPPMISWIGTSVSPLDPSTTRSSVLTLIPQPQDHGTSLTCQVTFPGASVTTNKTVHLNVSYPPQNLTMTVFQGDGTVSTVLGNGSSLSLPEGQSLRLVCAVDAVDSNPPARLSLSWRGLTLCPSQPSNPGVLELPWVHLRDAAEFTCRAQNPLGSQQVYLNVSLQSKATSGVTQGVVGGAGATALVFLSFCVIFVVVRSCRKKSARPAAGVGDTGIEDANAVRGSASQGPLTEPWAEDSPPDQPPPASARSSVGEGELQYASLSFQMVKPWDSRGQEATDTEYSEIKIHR

For `NC[C@H]1CC[C@H](C(NC(=O)c2ccccn2)c2ccccn2)CC1` (stereo not given in full), the Percent Effect in assay [1] was 0.0974%; in assay [2], 14.7%; in assay [3] it was 1.2%; with Trypanosoma cruzi, -1.58%; in [4] it was 0.443%; in [5], 15.6%. Also, the Percent Effect was 8.78% in the assay filed under Homo sapiens, 4.23% in assay [6], 22.5% in assay [7] and -24.4% in assay [8].

As for `CC(C)c1cc(N2CCN(c3ccc(O)cc3)CC2)n2nccc2n1`, the Percent Effect in assay [1] is -0.0494%; in assay [2], 5.41%; in assay [3], 0.937%; with Trypanosoma cruzi, -0.873%; in [4] it was 5.25%; in assay [5] it was 19.7%. Moreover, the Percent Effect in the assay listed under Homo sapiens is 0.905%; in assay [6] it was 27.1%; in assay [7] it was 34.1%; in assay [8], -3.77%.

On to `O=C1CO[C@@H]2CN(Cc3cccs3)C[C@H]2N1CC1CC1`, for which the Percent Effect in assay [1] was -6.35%; in assay [2], 19.5%; in assay [3], -2.08%; in the assay on Trypanosoma cruzi, 2.04%; in assay [4], 1.62%; in assay [5], 13.9%. Further, the Percent Effect in the assay listed under Homo sapiens was -6.77%; in [6], 13.2%; in assay [7] it was 17.9%; in assay [8], -0.629%.

Consider `CN1CCC(c2ncc3c(n2)CCN(C(=O)CC2C=CCC2)C3)CC1` (stereo not given), for which the Percent Effect was 1.34% in assay [1]; 14.7% in [2]; -4.21% in [3]; -1.58% in the assay on Trypanosoma cruzi; 3.1% in assay [4]; 9.03% in assay [5]. Also, the Percent Effect was 7.04% in the assay filed under Homo sapiens, 12.7% in assay [6], 22.5% in assay [7] and -23.1% in assay [8].

Take `CN(C)C(=O)CCC(=O)NCc1cccnc1-n1cnc2ccccc21`: the Percent Effect was -4.75% in [1]; -2.7% in [2]; -1.92% in assay [3]; -1.46% in the assay on Trypanosoma cruzi; -9.44% in [4]; -1.03% in assay [5]. Also, the Percent Effect in the assay filed under Homo sapiens is -10.5%; in assay [6] it was 1.6%; in assay [7], -2.44%; in assay [8], 0.948%.

As to `Cc1nccc(CN2CC[C@H](Oc3cccc(F)c3)[C@@](C)(O)C2)n1`, the Percent Effect in [1] was -2.64%; in assay [2], 14.7%; in assay [3] it was 6.31%; with Trypanosoma cruzi it was -0.197%; in [4] it was 3.1%; in [5], 0.657%. Also, the Percent Effect was 2.7% in the assay filed under Homo sapiens, 7.41% in [6], 15% in assay [7] and -17.3% in [8].

As for `Cc1cccc(CN2C[C@@H]3COC[C@]3(CNC(=O)N3CCCC3)C2)n1`, the Percent Effect was -4.34% in assay [1]; -1.3% in assay [2]; 12.9% in [3]; -3.02% in the assay with Trypanosoma cruzi; -4.86% in assay [4]; 4.68% in assay [5]. Besides, the Percent Effect in the assay filed under Homo sapiens came out at 1.04%; in assay [6] it was 3.68%; in assay [7] it was 5.13%; in [8], 1.29%.

For `CCC(O)CN1CCN(C(=O)c2sccc2OC)CC1` (stereo not given), the Percent Effect is 0.313% in [1]; 7.79% in assay [2]; 10.4% in assay [3]; 2.24% with Trypanosoma cruzi; -3.89% in assay [4]; 0.526% in [5]. Moreover, the Percent Effect in the assay filed under Homo sapiens is 16.7%; in assay [6], 3.92%; in assay [7], 16.5%; in assay [8], -3.7%.

Turning to `Cc1ncc(-c2ccnc(N3CCN(C)CC3)n2)c(-c2cccnc2)n1`, the Percent Effect in assay [1] was -1.44%; in assay [2] it was 8%; in assay [3], -2.21%; with Trypanosoma cruzi, -9.24%; in [4], -39.9%; in [5], 8.57%. Moreover, the Percent Effect is 8.85% in the assay filed under Homo sapiens, 4.74% in assay [6], -2.56% in [7] and -12.5% in [8].

For `Cc1cc(C)cc(OCC(=O)NC2CCN(S(C)(=O)=O)CC2)c1`, the Percent Effect in assay [1] is -3.04%; in assay [2], 13%; in assay [3], -6.89%; in the assay with Trypanosoma cruzi, -8.58%; in assay [4] it was -1.84%; in assay [5], 8.77%. For the same compound, the Percent Effect in the assay listed under Homo sapiens was 14.6%; in [6], 3.92%; in assay [7], 16.5%; in assay [8] it was -7.11%.

On to `Cn1ccc(C(=O)NCc2cccc(NC(=O)C3CCC3)c2)cc1=O`, for which the Percent Effect was -3.75% in assay [1]; 26% in assay [2]; 5.5% in assay [3]; 4.48% in the assay with Trypanosoma cruzi; -1.84% in [4]; 12.3% in [5]. Moreover, the Percent Effect was 12% in the assay listed under Homo sapiens, 2.94% in assay [6], 21.2% in [7] and -9.82% in assay [8].
